Results published in PubChem BioAssay.
“And” between values parts separate entries of the source, which are not always exact repeats. Equal entries are not always repeated. A structure can be active in one record and inactive in another. The source made the active and inactive calls. Unless noted, how the calls were made is not given here.

What was measured:
[1] = resazurin metabolic signal in HepG2 cells – cell-based, resazurin fluorescence, 24 h, PK04 Diversity Set, profiling panel (AID 1172); conditions: HepG2 viability, higher = more signal; further: test concentration not given here
[2] = budding yeast growth changes without added modifier – OD600, strain BY4716, 24 h, basal condition, primary screen (AID 1173); conditions: S. cerevisiae BY4716 growth, OD600, 24 h; higher = more signal, called active from +8 up or from −8 down
[3] = viability profiling in MM1S myeloma cells – cell-based, resazurin fluorescence, basal, 24 h, PK04 Diversity Set, profiling panel (AID 1174); conditions: higher = more signal, called active from +8 up or from −8 down;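 further: MM1S multiple myeloma cell line; test concentration not given here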
[4] = molecular target: Dihydroorotate dehydrogenase (quinone), mitochondrial (Plasmodium falciparum (isolate 3D7)) (UniProt Q08210); test: inhibition of P. falciparum DHODH – biochemical, C-terminal His tag, absorbance 600 nm, primary screen (AID 1175); conditions: PfDHODH enzyme, DCIP absorbance 600 nm; higher = more signal, called active from +8 up or from −8 down;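 further: recombinant parasite enzyme with a five histidine tag at its C terminus; test concentration not given here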
Sequence of Dihydroorotate dehydrogenase (quinone), mitochondrial (Plasmodium falciparum (isolate 3D7)) (Q08210 whole entry, looked up): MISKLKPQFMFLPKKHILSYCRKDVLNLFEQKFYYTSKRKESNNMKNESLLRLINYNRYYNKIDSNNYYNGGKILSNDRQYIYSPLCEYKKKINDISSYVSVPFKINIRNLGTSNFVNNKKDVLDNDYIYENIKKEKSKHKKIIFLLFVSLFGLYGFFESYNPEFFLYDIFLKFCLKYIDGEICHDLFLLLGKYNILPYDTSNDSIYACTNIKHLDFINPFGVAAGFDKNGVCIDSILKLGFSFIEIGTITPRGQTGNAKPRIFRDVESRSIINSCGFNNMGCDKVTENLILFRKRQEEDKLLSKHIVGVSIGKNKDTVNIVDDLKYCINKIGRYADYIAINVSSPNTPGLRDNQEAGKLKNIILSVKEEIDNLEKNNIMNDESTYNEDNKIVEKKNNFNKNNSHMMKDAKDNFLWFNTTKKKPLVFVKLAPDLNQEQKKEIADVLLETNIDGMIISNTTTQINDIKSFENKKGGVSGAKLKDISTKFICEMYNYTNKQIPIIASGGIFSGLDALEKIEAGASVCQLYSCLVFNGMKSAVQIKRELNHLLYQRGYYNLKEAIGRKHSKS

[5] = inhibition of PAO1 biofilm formation – strain PAO1, LB-PBS medium, absorbance 600 nm, primary screen (AID 1176); further: test concentration not given here; conditions: P. aeruginosa PAO1 growth/biofilm, A600, 12 h; higher = more signal
[6] = growth modulation of vineyard yeast isolate – strain RM11-1a, OD600, basal, 24 h, primary screen (AID 1177);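 further: cultures grown under basal conditions with no added stressor; test concentration not given here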; conditions: S. cerevisiae RM11-1a growth, OD600, 24 h; higher = more signal, called active from +8 up or from −8 down
[7] = growth of efflux-deficient E. coli DRC39 – strain DRC39, OD650, 24 h, E. coli filamentation inducers, primary screen (AID 1178);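 further: growth measured as culture turbidity by optical density at 650 nm; test concentration not given here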; conditions: E. coli DRC39 acrAB, higher = more signal, called active from +8 up or from −8 down
[8] = growth of efflux-deficient E. coli DRC39 – strain DRC39, OD650, 48 h, E. coli filamentation inducers, primary screen (AID 1179);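 further: screen aims at cell division blockers that make cells filament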; conditions: E. coli DRC39 delta-acrAB growth, higher = more signal, called active from +8 up or from −8 down
[9] = viability profiling in RPMI8226 myeloma cells – cell-based, resazurin fluorescence, basal, 24 h, PK04 Diversity Set, profiling panel (AID 1180); conditions: higher = more signal;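 further: RPMI8826 multiple myeloma cell line at 5000 cells per well; test concentration not given here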
[10] = molecular target: E3 ubiquitin-protein ligase XIAP (Homo sapiens) (UniProt P98170); test: small molecules binding XIAP protein – biophysical, small-molecule microarray, fluorescence 635 nm, primary screen (AID 1181); conditions: higher = more signal;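 further: score merges 667 nm emission and signal to noise over triplicate slides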
Sequence of E3 ubiquitin-protein ligase XIAP (Homo sapiens) (P98170 whole entry, looked up): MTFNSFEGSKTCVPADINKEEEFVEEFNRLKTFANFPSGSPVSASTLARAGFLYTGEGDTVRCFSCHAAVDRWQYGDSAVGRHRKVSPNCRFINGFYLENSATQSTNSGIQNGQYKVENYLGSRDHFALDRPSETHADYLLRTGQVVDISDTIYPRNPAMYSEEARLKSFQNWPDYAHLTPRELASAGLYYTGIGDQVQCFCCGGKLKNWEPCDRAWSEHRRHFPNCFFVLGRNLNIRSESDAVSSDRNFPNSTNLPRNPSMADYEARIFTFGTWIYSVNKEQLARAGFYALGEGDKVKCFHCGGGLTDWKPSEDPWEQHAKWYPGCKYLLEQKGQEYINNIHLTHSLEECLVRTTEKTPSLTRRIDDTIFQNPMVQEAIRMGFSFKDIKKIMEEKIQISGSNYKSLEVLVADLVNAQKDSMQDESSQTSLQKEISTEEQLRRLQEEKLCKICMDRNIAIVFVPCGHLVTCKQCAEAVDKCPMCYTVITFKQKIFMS

Compound | z-score [1] | z-score [2] | z-score [3] | composite z-score [4] | z-score [5] | z-score [6] | z-score [7] | z-score [8] | z-score [9] | composite z-score [10]
Cc1cc2c(nc1C)CCCN2CC(O)CN1CCCc2nc(-c3ccc(Br)cc3)ccc21 (stereo not given) | -0.366 and -0.367 | -7.09 (inactive) and -1.64 (inactive) | -0.959 (inactive) and -0.771 (inactive) | 1.95 (inactive) and 1.18 (inactive) | -0.257 (inactive) and -0.0569 (inactive) | 1.37 (inactive) and 0.795 (inactive) | -0.342 (inactive) and 0.458 (inactive) | -0.752 (inactive) and 0.0169 (inactive) | 0.0199 and -0.821 | 1.1 and 1.9
C#CCN1C(/C=C/c2ccccc2)C(=O)OC[C@H]1c1ccccc1 (stereo not given in full) | 0.0256 and 1.82 | -5.79 (inactive) and -4.84 (inactive) | 0.911 (inactive) and 0.42 (inactive) | -3.42 (inactive) and -0.43 (inactive) | -0.73 (inactive) | -2.77 (inactive) and -0.151 (inactive) | 2.04 (inactive) and 0.715 (inactive) | 0.639 (inactive) and -0.294 (inactive) | 0.681 and 1.36 | 0.0727 and -0.0871
C=C[C@@H](OC)[C@H](O)c1ccc(O)c(F)c1 | 0.097 and -0.0575 | -8.11 (active) and -7.12 (inactive) | 0.0746 (inactive) and 0.161 (inactive) | 0.789 (inactive) and -1.04 (inactive) | 0.826 (inactive) and 0.143 (inactive) | 1.17 (inactive) and -1.07 (inactive) | 0.407 (inactive) and 0.707 (inactive) | 0.27 (inactive) and 0.965 (inactive) | -0.0761 and 0.295 | -0.195 and 0.0027
C=C[C@H](OC)[C@@H](O)c1ccc(OCCO)cc1 | -0.843 and 0.501 | -0.43 (inactive) and -1.55 (inactive) | -0.887 (inactive) and 0.51 (inactive) | -0.0113 (inactive) and -0.134 (inactive) | 0.0123 (inactive) and 1.37 (inactive) | 0.952 (inactive) and -0.0987 (inactive) | -0.258 (inactive) and 1.78 (inactive) | -0.366 (inactive) and 1.8 (inactive) | -1.28 and 1.05 | -0.206 and -0.352
CCN1C(=O)[C@H]2[C@H]3[C@H](O)[C@H](O)CC(=NNC(=O)OCc4ccc(OC)cc4)[C@H]3CC[C@H]2C1=O | -1.02 | 0.199 (inactive) | -2.24 (inactive) | -0.223 (inactive) | -0.273 (inactive) | 0.632 (inactive) | -0.0482 (inactive) | 0.559 (inactive) | -1.38 | 0.0322
C[C@@]1([C@@H](NC(=O)Cc2ccccc2)c2ccc(-c3ccccc3)cc2)C[C@H]1C1CCCCC1 | -1.11 and 1.82 and -1 | 0.332 (inactive) and 0.351 (inactive) and 1.3 (inactive) | -0.506 (inactive) and 1.03 (inactive) and -1.05 (inactive) | -4.04 (inactive) and -0.594 (inactive) and -0.535 (inactive) | 2.92 (inactive) and 1.4 (inactive) and 1.18 (inactive) | 1.75 (inactive) and 0.465 (inactive) and 1.58 (inactive) | -0.305 (inactive) and -0.278 (inactive) and -1.43 (inactive) | -0.0393 (inactive) and -0.777 (inactive) and -0.74 (inactive) | -3.36 and 2.84 and -1.47 | 0.102 and 0.0464 and -0.02
COC(=O)c1c2oc(c1C(=O)OC)C(=O)N[C@@H](Cc1ccccc1)Cn1cc(nn1)C1(CCCCC1)NC(=O)N[C@H](CO)CC2 | 1.61 and 1.46 | -4.6 (inactive) and 0.628 (inactive) | 0.74 (inactive) and 2.29 (inactive) | 0.338 (inactive) and 0.282 (inactive) | 1.33 (inactive) and 0.997 (inactive) | -0.0882 (inactive) and -0.376 (inactive) | 1.89 (inactive) and 0.153 (inactive) | 1.56 (inactive) and 0.279 (inactive) | 0.688 and 2.64 | 0.065 and -0.0187
CCC[C@@H]1C[C@@]1(CCC)[C@@H](NC(=O)c1ccc(-c2ccccc2)cc1)c1cccc(Cl)c1 | 0.791 and 0.395 | 0.0143 (inactive) and 1.49 (inactive) | -0.0393 (inactive) and -0.312 (inactive) | -0.824 (inactive) and 0.499 (inactive) | 1 (inactive) and 0.343 (inactive) | 0.38 (inactive) and 1.47 (inactive) | -0.505 (inactive) and -0.336 (inactive) | -0.61 (inactive) and -0.0929 (inactive) | 0.889 and -0.275 | -0.0305 and 0.0623
C=CCN(Cc1ccccc1)C(=O)C(c1cccs1)N(C(=O)/C=C\C(=O)O)c1ccc(CCO)cc1 (stereo not given) | -0.42 and -0.633 | 0.0593 (inactive) and -0.0181 (inactive) | -0.0351 (inactive) and -0.273 (inactive) | -0.866 (inactive) and -0.0473 (inactive) | -0.208 (inactive) and 0.233 (inactive) | 0.374 (inactive) and 0.514 (inactive) | 0.866 (inactive) and 0.736 (inactive) | 0.722 (inactive) and 0.609 (inactive) | 0.565 and -0.122 | -0.0987 and 0.035
COC(=O)C1=C(C)N(Cc2ccccc2)C2=C3C(=O)N(c4ccccc4)C(=O)[C@@H]3[C@@](O)(C(=O)OC)C(=O)N2[C@@H]1c1ccccc1 | 0.941 and 0.879 | -1.31 (inactive) and -2.61 (inactive) | 0.463 (inactive) and 1.02 (inactive) | -0.0764 (inactive) and -0.563 (inactive) | -0.847 (inactive) | -0.305 (inactive) and -1.62 (inactive) | 0.284 (inactive) and 1.07 (inactive) | -0.23 (inactive) and 1.2 (inactive) | 0.698 and 0.334 | 0.122 and 0.0178
CO[C@@H]1C=CCC(=O)N2CCC[C@H]2C(=O)OC[C@H](C)C(=O)OC[C@H]1C | 0.445 | -0.774 (inactive) | -0.694 (inactive) | 0.634 (inactive) | -0.72 (inactive) | 0.134 (inactive) | 1.08 (inactive) | 0.858 (inactive) | 0.312 | 0.0595
C[N+](C)(C)CCCCNC(=O)[C@@H]1C[C@@H]2C(=O)N[C@@H](CCCC[N+](C)(C)C)C(=O)N2[C@@H]1c1cccc(OCCO)c1 | -0.249 and -0.0346 | 0.962 (inactive) and 0.187 (inactive) | 0.405 (inactive) and 0.349 (inactive) | -30.9 (active) and -30.3 (active) | -0.239 (inactive) and 0.022 (inactive) | 1.57 (inactive) and 0.24 (inactive) | 0.113 (inactive) and -0.132 (inactive) | -0.0555 (inactive) and 0.517 (inactive) | 0.399 and 0.607 | 1.01 and -0.22
C=CCN(Cc1ccccc1)C(=O)C1N(c2c(Cl)cccc2CO)C(=O)C2C(C(=O)O)C3C=CC21O3 (stereo not given) | 0.753 and -0.367 | -2.14 (inactive) and -0.245 (inactive) | 1.33 (inactive) and -0.324 (inactive) | -0.33 (inactive) and 0.994 (inactive) | -0.236 (inactive) and -0.329 (inactive) | -3.44 (inactive) and 0.92 (inactive) | 2.24 (inactive) and -0.745 (inactive) | 2.55 (inactive) and -0.89 (inactive) | 0.565 and -0.662 | 0.0379 and -0.051
C=CCN(C(=O)C1N(CCOCCO)C(=O)C2C(C(=O)O)C3C=CC21O3)C(C)(C)C (stereo not given) | 0.0542 and -0.741 | -0.0565 (inactive) and 0.494 (inactive) | -0.2 (inactive) and -1.16 (inactive) | 0.256 (inactive) and 1.36 (inactive) | -0.0558 (inactive) and 0.578 (inactive) | -0.0478 (inactive) and -0.166 (inactive) | -0.335 (inactive) and -0.685 (inactive) | -0.664 (inactive) and -0.923 (inactive) | -0.244 and -1.69 | 0.0009 and -0.0369
CO[C@H]1COC(=O)CC=C[C@@H](C)COC(=O)[C@H](CCSC)NC(=O)CC=C[C@@H]1C | -0.591 and 0.597 | -0.92 (inactive) and -2.28 (inactive) | -0.473 (inactive) and 1.67 (inactive) | 0.177 (inactive) and 0.0636 (inactive) | 0.0821 (inactive) | -0.177 (inactive) and -0.642 (inactive) | 0.277 (inactive) and 0.719 (inactive) | -1.27 (inactive) and 0.0985 (inactive) | -0.0162 and 1 | 0.266 and 0.0623
C=CCN(C(=O)C1N(c2ccc(CCO)cc2)C(=O)C2C(C(=O)O)C3C=CC21O3)c1ccc(OC)cc1 (stereo not given) | -1.89 and 0.336 | -0.311 (inactive) and -0.641 (inactive) | -1.58 (inactive) and 0.522 (inactive) | 0.51 (inactive) and -0.392 (inactive) | -0.606 (inactive) and 0.428 (inactive) | 0.671 (inactive) and -0.529 (inactive) | -0.782 (inactive) and 0.15 (inactive) | -0.949 (inactive) and -0.249 (inactive) | -0.641 and -0.0655 | 0.0808 and -0.0054
CC(C)C(=O)N[C@@H]1CCCN1C(=O)C=Cc1ccccc1 | -0.0786 | -1.17 (inactive) | -0.0492 (inactive) | -1.3 (inactive) | 0.286 (inactive) | -1.19 (inactive) | 0.595 (inactive) | -0.0803 (inactive) | 0.227 | -0.113
C=CCN(CCCCC)C(=O)C(c1cccs1)N(CCOCCO)C(=O)/C=C\C(=O)O (stereo not given) | -0.925 and -0.111 | -0.397 (inactive) and -0.258 (inactive) | -0.223 (inactive) and 0.149 (inactive) | -1.15 (inactive) and -1.27 (inactive) | 0.0126 (inactive) and -0.401 (inactive) | -1.37 (inactive) and -1.48 (inactive) | -0.388 (inactive) and 0.106 (inactive) | 0.526 (inactive) and 0.855 (inactive) | 0.096 and -0.165 | 0.548 and -0.0273
